In PubChem BioAssay (NCI):
Compounds without any hit were thinned out: in the full panel of roughly 79,000, 15% have a hit. Activity calls are given as the source filed them. Cut-off read from the data, not from the text of the source: active = growth inhibition above about 70%; inactive = the rest.

Columns and labels:
[1] = NCI Yeast Anticancer Drug Screen. Data for the rad50 strain (AID 155);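 note: 0% = growth of vehicle-only cultures of the same strain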; conditions: S. cerevisiae rad50 strain growth inhibition; at 50.0 µM; stronger effect = higher value
How it was run: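 A DNA repair-deficient yeast mutant serves as the test organism; compound-induced growth inhibition is calculated against vehicle-treated cells.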

[2] = NCI Yeast Anticancer Drug Screen. Data for the mec2-1 strain (AID 157); conditions: S. cerevisiae mec2-1 strain, at 50.0 µM, stronger effect = higher value
How it was run: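 Readout is yeast growth inhibition, normalised to vehicle-treated controls, in the mec2-1 strain exposed to compound.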

[3] = NCI Yeast Anticancer Drug Screen. Data for the sgs1 mgt1 strain (AID 161);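 note: 0% = growth of cultures given vehicle only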; conditions: S. cerevisiae sgs1 mgt1 strain, at 50.0 µM, stronger effect = higher value
How it was run: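 This yeast growth screen uses a strain with defined DNA-repair lesions; compound-treated growth is compared with vehicle-treated growth.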

[4] = NCI Yeast Anticancer Drug Screen. Data for the cln2 rad14 strain (AID 165);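 note: 0% = growth equal to vehicle treated cultures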; conditions: S. cerevisiae cln2 rad14 strain, at 50.0 µM, stronger effect = higher value
How it was run: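 Relative to vehicle controls, growth inhibition of compound-treated cln2 rad14 yeast was recorded.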

[5] = NCI Yeast Anticancer Drug Screen. Data for the bub3 strain (AID 167); conditions: S. cerevisiae bub3 mutant strain, at 50.0 µM, stronger effect = higher value
How it was run: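 Inhibition values come from growth of compound-treated mutant yeast normalised to vehicle-treated controls.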

[6] = NCI Yeast Anticancer Drug Screen. Data for the mlh1 rad18 strain (AID 175); conditions: S. cerevisiae mlh1 rad18 strain growth inhibition; at 50.0 µM; stronger effect = higher value
How it was run: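 Test agents were incubated with a yeast strain of defined genotype (DNA damage repair defect). Inhibition of growth was derived by comparison with vehicle-exposed cultures.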

Measured: growth inhibition

c1ccc(N2CCN(c3ccccc3)CC2)cc1
inactive: [1] -31.7% | [2] -8.35% | [3] -1.15% | [4] -57.5% | [5] 37.8% | [6] 13.8%

Cc1ccccc1NC(N)=S
inactive: [1] 27.6% | [2] 9.15% | [3] -8.2% | [4] 1.55% | [5] 5.4% | [6] 15.7%

CC(C)=CCN=C(N)N
inactive: [1] -9.15% | [2] -51.1% | [3] -17.3% | [4] -8% | [5] -37.1% | [6] -28.7%

O=C(O)c1c(Cl)n(Cc2cc(Cl)ccc2Cl)c2ccccc12
inactive: [1] 4.5% | [2] 14.3% | [3] 19.9% | [4] 19.9% | [5] 11.3% | [6] 22.2%

CCCCC(=O)[O-].N.N.N.N.N.[Co+3].[O-][Cl+3]([O-])([O-])[O-]
inactive: [1] -19.9% | [2] 19.4% | [3] -18.4% | [4] 21.4% | [5] -0.3% | [6] -16%

CN1CCc2cc3c(cc2[C@H]1[C@@H]1OC(=O)c2c1ccc1c2OCO1)OCO3
inactive: [1] -11.4% | [2] -38.5% | [3] -26% | [4] -0.25% | [5] -29.1% | [6] -41%

C[N+]1=C(c2cccnc2/C=N/O)OCC1(C)C
inactive: [1] 1.3% | [2] -19.4% | [3] -13.7% | [4] -5.1% | [5] -24.4% | [6] -33.1%

CCCCN1C(=O)CC(=O)N(c2ccccc2)C1=O
inactive: [1] -8.55% | [2] -28% | [3] -3.8% | [4] 14.3% | [5] -14.4% | [6] -4.35%

C=C[CH2][Sn]([CH2]C=C)([CH2]CCC)[CH2]CCC
active: [1] 99.4% | [2] 99.5% | [3] 99.6% | [4] 99.2% | [5] 99.5% | [6] 99.4%

O=[N+]([O-])c1ccccc1CBr
inactive: [1] 52.8% | [2] 34.5% | [3] 57% | [4] 34.9% | [5] 33.5% | [6] 42%

C[C@@H]1C[C@@H]2c3cccc4c3c(cn4CO)C[C@H]2N(C)C1
inactive: [1] 8.55% | [2] -24.6% | [3] 28.6% | [4] 3.4% | [5] 0.55% | [6] 8.15%

CN(C)P1(=O)OCC(C(C)(C)C)CN1c1ccccc1 (configuration not stated)
inactive: [1] -6.6% | [2] 2.95% | [3] -2.8% | [4] -22.2% | [5] -12.9% | [6] -14.3%

COc1ccc(N2C(=O)C3C4c5ccccc5C(C3C2=O)[n+]2ccccc24)cc1 (configuration not stated)
inactive: [1] 27.2% | [2] -14.1% | [3] 9.7% | [4] -49.5% | [5] -0.45% | [6] 10.6%

C/C=C(\C)C1(CC)C(=O)NC(=O)N(C)C1=O (configuration not stated)
inactive: [1] 1.65% | [2] 1.7% | [3] 3.3% | [4] -0.6% | [5] -1.05% | [6] -5.95%

O=c1n(CC2CS2)c2ccccc2n1CC1CS1 (configuration not stated)
inactive: [1] 42% | [2] -0.6% | [3] 4.9% | [4] -30.4% | [5] -11.1% | [6] -5.3%

O=[N+]([O-])c1cc(S(=O)(=O)F)cc(Cl)c1O
inactive: [1] -10.2% | [2] 1.6% | [3] 2.25% | [4] -3.7% | [5] -2.75% | [6] 8.45%

CN(C)/N=C/c1c[nH]c2ccccc12
inactive: [1] -13.9% | [2] -13.8% | [3] -20.1% | [4] 0.5% | [5] -17.7% | [6] -8.4%

CCOP(=O)(CC(=O)c1cc2ccccc2[nH]1)OCC
inactive: [1] -3.5% | [2] 12.6% | [3] -2.1% | [4] 1.2% | [5] -8.1% | [6] -19.8%

O=C(CC(O)C(Cl)(Cl)Cl)CC(O)C(Cl)(Cl)Cl (configuration not stated)
inactive: [1] 15% | [2] -0.7% | [3] 10.2% | [4] 18% | [5] 20.4% | [6] 13.4%

CC(Cl)CN(CC(C)Cl)C(=O)Oc1ccc(CC(N)C(=O)O)cc1 (configuration not stated)
inactive: [1] 31.1% | [2] 0.7% | [3] 25.4% | [4] -20.6% | [5] -0.1% | [6] 20.3%

O=C1CN=C(c2ccccc2)c2cc(Cl)ccc2N1
inactive: [1] -4.7% | [2] 11.9% | [3] 3.35% | [4] 16.1% | [5] 8.55% | [6] 32.2%

CCC1(CNC(=O)CN)C(=O)NC(=O)NC1=O
inactive: [1] -14.8% | [2] -0.85% | [3] -4.4% | [4] 27.4% | [5] 2.7% | [6] 21.6%

COC(=O)C1C(O)CC2CCC1[N+]2(C)C (configuration not stated)
inactive: [1] 3.3% | [2] 5.8% | [3] 12.4% | [4] 2.05% | [5] 36.9% | [6] -6.8%

C[P+]1(C)CCCCC1
inactive: [1] 7.15% | [2] 12.8% | [3] 0.35% | [4] -2.7% | [5] -8.85% | [6] -17.1%

O=C(Cl)C(Br)Cc1ccccc1 (configuration not stated)
inactive: [1] 11.9% | [2] -19.4% | [3] 0.95% | [4] 7% | [5] 28.6% | [6] 2.1%

CC(C)NCc1ccccc1
inactive: [1] -4.25% | [2] -12.3% | [3] 19.5% | [4] 9.8% | [5] 7.35% | [6] -6.05%

O=P(O)(NCCCl)NCCCl
inactive: [1] -24.4% | [2] -17.9% | [3] -22.7% | [4] -5.6% | [5] -41.1% | [6] -39.5%

CSP(=S)(SC)SC(C)C
inactive: [1] 19% | [2] 1.65% | [3] 24.1% | [4] 27.2% | [5] 6.5% | [6] -4.45%

[I][Hg][CH]1CCC2CCCC1O2 (configuration not stated)
active: [1] 99.7% | [2] 99.6% | [3] 99.8% | [4] 99% | [5] 98.8% | [6] 99.7%

COc1cc(/C=C(\C)[N+](=O)[O-])cc(OC)c1
active: [6] 86.3%
inactive: [1] 18.9% | [2] 16.1% | [3] 34% | [4] 58.2% | [5] 64.7%

Cc1ccc(N2C(=O)C3C(C2=O)C2(Cl)C(Cl)=C(Cl)C3(Cl)C2(Cl)Cl)cc1Cl (configuration not stated)
inactive: [1] -1.25% | [2] 3.25% | [3] -1.1% | [4] -36.1% | [5] 2.65% | [6] 9.5%

[CH3][Hg][O]C(C)=O
active: [1] 99.5% | [2] 99.9% | [3] 99.7% | [4] 99.5% | [5] 99.7% | [6] 99.7%

c1cc2n[se]nc2cc1-c1ccc2n[se]nc2c1
inactive: [1] 26.7% | [2] -11.8% | [3] -7.85% | [4] -40.2% | [5] -9.55% | [6] -17.4%

O=P(N=C=S)(N=C=S)N=C=S
inactive: [1] 5.45% | [2] 6.6% | [3] 9.4% | [4] -11.6% | [5] 0.4% | [6] -12.8%

O=c1[nH]c2ccccc2c(=O)n1-c1ccco1
inactive: [1] 4.2% | [2] -13.5% | [3] -9% | [4] -15.4% | [5] -25.1% | [6] -1.65%

COc1cc(/C=C2\C(O)C3CCN2CC3)cc(OC)c1OC (configuration not stated)
inactive: [1] -9.25% | [2] -2.15% | [3] -5.6% | [4] -8.65% | [5] 9.1% | [6] -6.8%

O=C1C(=C(O)c2ccccc2)C(=O)c2ccccc21
inactive: [1] -3% | [2] 1.65% | [3] 1.65% | [4] -0.25% | [5] -1.8% | [6] 12.3%

Cc1c[nH]cn1.Cc1c[nH]cn1.Cc1c[nH]cn1.Cc1c[nH]cn1.Cc1c[nH]cn1.Cc1c[nH]cn1.N#CS.[Mn+2]
inactive: [1] 6.1% | [2] 4.3% | [3] 4.35% | [4] -4.8% | [5] 4.1% | [6] 5.05%

Nc1cc(N=Nc2ccc([As](=O)(O)O)cc2)ccc1O
inactive: [1] 7.95% | [2] 13.4% | [3] -5.2% | [4] 11% | [5] 16.6% | [6] 16.9%

[Cl][Sn]1([Cl])[CH2]CC[CH2][Sn]([Cl])([Cl])[CH2]CC[CH2]1
inactive: [1] 3.4% | [2] 34% | [3] -13.1% | [4] 39.4% | [5] -5.4% | [6] 27.4%

O=P(c1ccccc1)(c1ccccc1)c1ccccc1.O=P(c1ccccc1)(c1ccccc1)c1ccccc1.O=S(=O)(O)O.[Fe]
inactive: [1] -8.3% | [2] 3.45% | [3] 9.35% | [4] 17.6% | [5] 23.6% | [6] 8.2%

C1CC[N-]CC1.CC(=N\O)/C(C)=N/O.CC(=N\O)/C(C)=N/O.CCOC(=O)CC[C-]=O.[Co+2]
inactive: [1] -15.1% | [2] 8.95% | [3] -10.1% | [4] -39.3% | [5] 18% | [6] 9.55%
